# Screens: PubChem, National Center for Advancing Translational Sciences (NCATS)
# Sampled rows, rich in hits. Any-hit rate of the full collection: about 6.6%.
# KB-V1 MDR tox – qHTS assay for MDR1-selective chemotherapeutics: Primary screen using the drug-selected MDR subline cells KB-V1; AID 1347076, 2019; 400,000 compounds, 3.4% hits; KB-V1 MDR cells viability, CellTiter-Glo, 72 h; Potency, µM (titrated, usually from 46.1 µM), hits mostly cytotoxic; note: % is set by controls: 0 for no effect and ±100 for the full control effect; nearly all actives have a fitted effect of over 60% in size
#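 KB-V1, DMEM (no phenol red) + 10% FBS; cpd pin-transferred, titration series; 72 h, 37 degrees C; CellTiter-Glo, luminescence. Data normalized, curve-fit.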
# HT1080 IDH1KD tx – qHTS for induction of synthetic lethality in tumor cells producing 2HG: qHTS for the HT-1080-IDH1KD cell line. 360,000 compounds, 2% hits. HT-1080 IDH1 knockdown viability, ATP luminescence, 48 h. Potency, µM (doses to about 46.1 µM), for inactives: at the top dose activity, negative = toxicity, most hits filed as cytotoxic. AID 686971, 2013;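 note: 0% = DMSO wells and -100% = cell-free medium wells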
#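 After a 2 h attachment period, IDH1KD HT-1080 cells took pin-transferred compound for 48 h at 37 °C; ATP-based luminescence after 10 min room-temperature reagent incubation reported viability.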
# TGFb inhibitor – qHTS for Inhibitors of TGF-b; 410,000 compounds, 1.2% hits; HepG2 CAGA-GFP TGF-b/SMAD3 reporter, GFP fluorescence, 18 h; TGF-beta stimulated, 500 pg/mL final; Potency, µM (titrated, usually from 46.1 µM), for inactives: at the highest dose activity, negative = inhibition, usual class: inhibitors; note: % is set by controls: 0 for no effect and ±100 for the full control effect; nearly all actives have a fitted effect of over 65% in size
#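 HEPG2 CAGA-GFP reporter cells (1000/well, DMEM with 1% FBS) received compounds, then recombinant TGF-beta at 500 pg/mL final for 18 hours at 37 degrees C. Per-cell GFP summed per well was normalised to unstimulated and stimulated DMSO controls before curve fitting.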
# HepG2 tox – qHTS for Inhibitors of TGF-b: Cytotox Counterscreen | HepG2 CAGA-GFP viability, ATP luminescence, 18 h | 410,000 compounds, 0.76% hits | Potency, µM (highest dose often 46.1 µM), without a hit: top-dose activity change, negative = cytotoxicity, hits mostly cytotoxic
#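 HepG2 CAGA-GFP cells (1000/well, DMEM with 1% FBS) received compound, then TGF-beta at 500 pg/mL final, and were incubated 18 hours at 37 degrees C. Viability was read by CellTiter-Glo luminescence. Media-only wells were set as complete cell-killing and DMSO as no toxicity.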
# HT1080NT lethal – qHTS for induction of synthetic lethality in tumor cells producing 2HG: qHTS for the HT-1080-NT fibrosarcoma cell line; 360,000 compounds, 1.6% hits; HT-1080-NT fibrosarcoma viability, CellTiter-Glo ATP luminescence, 48 h; AID 686970, 2013; Potency, µM (titrated, usually from 46.1 µM), for inactives: at the top dose activity, negative = less viability, most hits filed as cytotoxic;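 note: NT is the 2HG producing partner of a matched IDH1 knockdown line; 0% = DMSO-treated cells and -100% = media-only wells without cells; nearly all actives have a fitted effect of over 55% in size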
#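 HT-1080-NT; 750 cells/well; 5% FBS RPMI; 48 h compound, 37 degrees C; CellTiter-Glo luminescence; curve fitting and curve-class assignment.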
# KB-3-1 tox – qHTS assay for MDR1-selective chemotherapeutics: Primary screen using the parental adenocarcinoma cell KB-3-1; KB-3-1 viability, CellTiter-Glo ATP luminescence, 72 h; Potency, µM (doses to about 46.1 µM), most hits filed as cytotoxic; 400,000 compounds, 1.4% hits; AID 1347075, 2019; note: % is set by controls: 0 for no effect and ±100 for the full control effect; nearly all actives have a fitted effect of over 60% in size
#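 Cytotoxicity measured as CellTiter-Glo luminescence after 72 h at 37 C. Compound titrations were pinned onto drug-naive KB-3-1 parental adenocarcinoma cells grown in DMEM with 10% FBS, and normalized data fitted to concentration-response curves.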
# * hit, by the source's call; i = inactive; ? = inconclusive; nt = no result shown. Calls come from the whole dose curve; as a rule, active = well fitted curve in the direction sought with a large enough effect; inconclusive = small, poorly fitted or top-dose-only effect, or another doubt; inactive = no such curve, though single readings can be large; an effect the other way counts as inactive or inconclusive. Potency is the fitted concentration of half-maximal effect.
SMILES,KB-V1 MDR tox,HT1080 IDH1KD tx,TGFb inhibitor,HepG2 tox,HT1080NT lethal,KB-3-1 tox
CC(C)OCCCn1c(=O)c2ccccc2n2c(-c3ccc(F)cc3)nnc12,i,nt,-2%,-2%,nt,i
O=C1C(Br)=C(c2ccccc2)C(c2ccccc2)=C1c1ccccc1,?,?,0%,18%,1%,6.5µM*
Cc1nn(CC(=O)NCC(C)c2ccccc2)c(=O)c2cc3ccccc3n12 (centres undefined),i,nt,40%,46%,nt,i
Cc1ccc(N2CCN(C(=O)c3cc(-c4ccc(F)cc4)[nH]c3C)CC2C)cc1 (centres undefined),?,18µM*,?,-27%,23µM*,?
Cc1c(C(=O)N2CCOCC2)[nH]c2c1C(=O)CC(c1ccccc1Cl)C2 (centres undefined),?,4µM*,-17%,-35%,5µM*,18µM*
COc1ccc(S(=O)(=O)N2CN(Cc3ccco3)c3nc4ccccc4nc32)cc1,5.8µM*,?,18%,-10%,?,i
CCc1cc2c(CN(C)Cc3ccccc3F)cc(=O)oc2cc1O,12µM*,?,?,-49%,?,?
CCOC(=O)C1(C)CCCN1C(=O)c1ccc(F)c(Cl)c1 (centres undefined),i,4%,0%,4%,21%,i
Cc1cccc(OCc2ccc(-c3nc(C#N)c(NCCN(C)C)o3)o2)c1,nt,nt,nt,-43%,nt,nt
Cc1ccc(S(=O)(=O)Oc2ccccc2N2C(=O)C3CC=CCC3C2=O)cc1 (centres undefined),8.2µM*,-4%,16%,-14%,4%,i
CCc1c(-c2cccc(OC)c2)ncn1Cc1cccc(-c2ccccc2)c1,?,?,nt,nt,7.3µM*,?
CC(=O)c1cccc([N+](=O)[O-])c1,i,16%,3%,-8%,3%,i
COc1ccc(NC(=O)CCSc2nc(-c3ccco3)cc(C(F)(F)F)n2)cc1OC,i,nt,-4%,-11%,nt,i
COc1ccc(S(=O)(=O)Nc2cccc(N(C)S(C)(=O)=O)c2)cc1Br,15µM*,-1%,?,5%,1%,i
COc1ccc2c(c1OC)C(=O)N1c3ccccc3C(=O)N(Cc3ccco3)C21 (centres undefined),?,nt,?,-21%,nt,i
COc1ccc(-n2c(=O)c3c4c(sc3n(Cc3ccc(F)cc3)c2=O)CCCC4)c(OC)c1,i,nt,2%,0%,nt,i
Cc1ccccc1OCC(=O)Nc1sc2c(c1C#N)CC(C)(C)NC2(C)C,i,?,0%,-25%,23µM*,i
CC1(C)C(C=C(Cl)Cl)C1C(=O)Nc1ccc([N+](=O)[O-])cc1 (centres undefined),?,?,?,-94%,23µM*,?
COc1ccc(-c2nc(NC(=O)Cn3c(=O)oc4ccccc43)sc2C)cc1,i,-11%,-11%,-22%,0%,i
CCc1noc(C)c1C(=O)N1CCN(S(=O)(=O)c2cc(C)ccc2C)CC1,nt,6%,-14%,138%,2%,nt
CC[N+](C)(C)CC/C=C1/c2ccccc2Sc2ccc(Cl)cc21,i,?,8%,15%,10%,i
CCOc1ccc(/C=C/C(=O)c2cc(Br)ccc(=O)c2O)cc1,10µM*,23µM*,7.9µM*,-55%,?,?
CCOc1ccc(-c2nonc2NC(=O)c2oc3cc(Br)ccc3c2C)cc1,?,nt,7.1µM*,-30%,nt,3.7µM*
COc1ccc(NC(=O)CC2CCCC2)cc1S(=O)(=O)N1CCCCC1,i,4%,-4%,-2%,8%,i
C/C(=N\NC(=S)NCCc1ccccc1)c1ccc(C#N)cc1,i,7.1µM*,7%,-10%,6.3µM*,i
SMILES,KB-V1 MDR tox,HT1080 IDH1KD tx,TGFb inhibitor,HepG2 tox,HT1080NT lethal,KB-3-1 tox
CCN1CCN(Cc2c(O)ccc3c2O/C(=C\C=C\c2ccccc2)C3=O)CC1,?,?,1%,-18%,?,16µM*
O=C(NCc1c(Cl)cccc1Oc1ccccc1)c1ccccc1,12µM*,-22%,-18%,-22%,-18%,i
Cc1ccc(C2c3[nH]c4ccccc4c3CCN2C(=O)CCc2ccccc2)cc1 (centres undefined),nt,nt,?,-36%,nt,nt
CCOC(=O)Nc1cccc(OCC(=O)Nc2ccccc2OC)c1,21µM*,-2%,4%,-2%,8%,i
Cc1ccc(S(=O)(=O)Nc2ccc3nc(C)sc3c2)cc1,?,-17%,0%,-16%,-13%,i
O=C(Cc1ccc(OCCC2CCCCC2)cc1)NO,i,nt,-15%,-7%,nt,i
CCOC(=O)c1ccc(N2C(=O)c3[nH]nc(-c4ccc(OC)cc4)c3C2c2ccccc2Cl)cc1 (centres undefined),i,nt,-8%,-14%,nt,i
COCCNC(=O)NC1(C(F)(F)F)Oc2ccc(Cl)cc2O1 (centres undefined),?,?,-11%,-51%,?,23µM*
Cc1ccc(C)c(CSc2nc3c([nH]c4ccccc43)c(=O)n2C)c1,nt,nt,-26%,-13%,nt,nt
N#Cc1nc(-c2ccco2)oc1N1CCc2ccccc2C1,8.2µM*,-5%,13%,-42%,-2%,i
Cc1ccc(C(=O)NCC(c2cccs2)S(=O)(=O)c2cccs2)cc1C (centres undefined),i,nt,?,-2%,nt,?
COc1ccccc1N(CC(O)COc1c(C)cc(C)cc1C)S(=O)(=O)c1ccccc1 (centres undefined),8.2µM*,-5%,13µM*,11%,4%,?
